Source: PubChem BioAssay
The list is not random: actives were taken first. Their share in the collection is about 3.1%.
PAX8 inh HTS – PAX8 transcriptional activity inhibition. RMG-I TPO-luciferase reporter, SteadyGlo, 24 h. inhibition, % at 12.6 µM. 360,000 tested, 1.2% active. AID 652154;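 active = mean replicate inhibition at least 60% with every replicate also reaching 60%; inconclusive = only one of the two criteria is met; inactive = mean below 60% and not all replicates reaching 60%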;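 note: luciferase light reporting Pax8 driven TPO promoter activity; plate controls were median of neutral control wells for no effect and mitoxantrone controls for full effect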
EWS-Fli block – EWS/Fli transcriptional activity inhibition; A673 NR0B1-luciferase reporter, viability-normalised; inhibition, % at 12.6 µM; 350,000 tested, 0.67% active;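 active = mean inhibition of at least 50% after viability correction, with every replicate also passing that limit; inconclusive = mean reaches 50% but only one of two replicates passes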;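 note: firefly luciferase signal divided by Alamar Blue viability fluorescence both relative to DMSO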
Statin myotox sup – protects C2C12 myotubes from simvastatin toxicity | rescue of ATP level, % at 7.49 µM | ATP luminescence, 48 h; scaled: DMSO 0, geranylgeraniol control 100 | 330,000 tested, 0.78% active | AID 602340;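 active = mean ATP rescue above about 67%, or every replicate alone reaching that limit, limit read from the data, passing the limit was not always enough; inconclusive = no clear call, values can overlap the other calls; inactive = mean under the limit and some replicate under it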;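 note: myotubes were challenged with 10 µM simvastatin during compound exposure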
GSIS activator – GLuc luminescence reporter in INS-1E cells, primary screen for activators of glucose-dependent secretion of insulin; activation, % at 16.6 µM; 370,000 tested, 0.61% active; INS-1E GLuc reporter insulin secretion, 2-3 h; AID 743287;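 active = lowest replicate activation of at least 40%, so every replicate reaches that level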;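 note: 0% = median of neutral control wells and 100% = median of IBMX positive control wells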
Env fusion inh – blocks HIV Env-driven cell-cell fusion | HeLa-JRFL Env/CEM21 cell fusion, luciferase | inhibition, % at 12.3 µM | 360,000 tested, 1.1% active;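 active = mean replicate inhibition score of at least 50 and every replicate individually at or above 50; inconclusive = only one of the two criteria met; inactive = mean below 50 and not all replicates reaching 50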;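 note: 0% = plate neutral controls and 100% = maraviroc near 300 nM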
miR-122 sensor – miR-122 inhibition in Huh7 cells; 340,000 tested, 0.3% active; Huh7 miR-122 Renilla luciferase sensor, 48 h; neutral wells = 0, positive control = 100; AID 602342; activation (reporter increase), % at 12.5 µM;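 active = mean replicate activation score at least 90 and every replicate individually at or above 90; inconclusive = only one of the two criteria met; inactive = neither criterion met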;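 note: higher luciferase means less miR-122 activity so hits act as miR-122 inhibitors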
An asterisk follows results filed as active; ? = inconclusive; / = no result shown; [ ] = dose if it differs, or a comment.

SMILES | PAX8 inh HTS | EWS-Fli block | Statin myotox sup | GSIS activator | Env fusion inh | miR-122 sensor
CCC(CC)C(=O)c1c[nH]c(C(=O)NCC2CCCO2)c1 (stereo not drawn) | / | / | 107* | / | / | -1
COCC(=O)N1CCC2(CC1)CN(C(=O)NC1CCCC1)[C@@H](CO)c1c2c2ccc(OC)cc2n1C | 68* | 12 | / | 2 | / | /
CC(C)CC#Cc1ccc2c(c1)O[C@H](CN(C)C(=O)c1ccccn1)[C@H](C)CN([C@@H](C)CO)S2(=O)=O | / | 4 | -25 | -14 | 6[16.7 µM] | 0[16.7 µM]
COc1ccc(C(NC(=O)C2CCN(Cc3ccc(Oc4ccccc4)cc3)CC2)c2ccccc2C)cn1 (stereo not drawn) | 63* | 30 | -51 | -29 | -4 | -5
C[C@@H]1CN([C@@H](C)CO)C(=O)c2cc(NC(=O)CCC(F)(F)F)ccc2O[C@@H]1CN(C)Cc1ccc(Oc2ccccc2)cc1 | / | 9 | / | -30 | 7[16.7 µM] | 33[16.7 µM]
COC/C=C/C1=CC2=CC(=O)C(C)(OC(=O)c3cnc4ccccc4n3)C(=O)C2=CN1C1CC1 (stereo not drawn) | 66* | -31 | -8 | 1 | -33 | 0
CCCCNC(=O)N(O)C1N(/N=C/c2cccs2)C(=S)SC1(C)C (stereo not drawn) | 5 | 6 | / | 5 | 67* | /
CCC(=O)N1[C@H](CO)[C@H](c2ccccc2)[C@@H]1CN(CC)C(=O)c1ccccc1 | -7 | -3 | 10 | 6 | / | -36[16.7 µM]
COc1ccc2c3c(n(C)c2c1)[C@H](CO)N(C(=O)C1CCC1)CC31CCN(Cc2cccc(F)c2)CC1 | 60* | 33 | / | -6 | / | /
CC(C)NC(=O)N(C)C[C@H]1OCCCC[C@H](C)Oc2ccc(NS(=O)(=O)c3ccccc3)cc2C(=O)N([C@@H](C)CO)C[C@@H]1C | 2 | 9 | / | 0 | 6[16.7 µM] | -7[16.7 µM]
Clc1ccc(-c2csc3ncnc(NCCN4CCOCC4)c23)cc1 | 2 | / | / | / | 63* | -4
CC[N+](CC)(CC)CCOc1cccc(OCC[N+](CC)(CC)CC)c1OCC[N+](CC)(CC)CC | / | / | 3 | / | / | 4
Cc1cccc(N=Nc2ccc(O)c3ncccc23)c1 | 52 | / | / | -11 | 31 | /
O=c1c2ccc(Cl)cc2[nH]c(=S)n1CCC1=CCCCC1 | -8 | / | / | 166* | -402 | /
C[C@@H]1CN([C@@H](C)CO)C(=O)Cc2cc(NC(=O)CCC(F)(F)F)ccc2O[C@H]1CN(C)Cc1ccc(C(F)(F)F)cc1 | ? | 11 | 26 | -5 | / | -11[16.7 µM]
CNC[C@H]1Oc2ccc(N(C)C)cc2C(=O)N([C@@H](C)CO)C[C@@H]1C | -4 | -7 | -27 | 8 | 1[16.7 µM] | -1[16.7 µM]
C[C@@H]1CN([C@@H](C)CO)S(=O)(=O)c2ccc(C#CC3CCCC3)cc2O[C@H]1CN(C)C(=O)Cc1ccncc1 | 3 | 14 | -57 | -7 | -13[16.7 µM] | 22[16.7 µM]
CC1CN/C(=C\C(=O)c2ccc(Cl)cc2)C(=O)N1 (stereo not drawn) | / | / | 88* | / | -163 | -3
CCCN(C)C[C@H]1Oc2cc(C#Cc3cccc(OC)c3)ccc2S(=O)(=O)N([C@@H](C)CO)C[C@H]1C | 3 | 9 | -11 | -2 | 37[16.7 µM] | 9[16.7 µM]
CNC[C@H]1OCCCC[C@H](C)Oc2ccc(NS(=O)(=O)c3c(C)noc3C)cc2C(=O)N([C@H](C)CO)C[C@@H]1C | -12 | -13 | / | 8 | 4[16.7 µM] | 3[16.7 µM]
C[C@H](CO)N1C[C@H](C)[C@H](CN(C)Cc2ccc3c(c2)OCO3)Oc2ccc(NC(=O)CCCCCC(=O)Nc3ccccc3N)cc2CC1=O | 3 | ? | 103* | 3 | 7[16.7 µM] | 0[16.7 µM]
Cc1cc(N=Cc2c(O)n(-c3ccc(C)c(C)c3)c(=O)c3ccccc23)no1 | 25 | / | / | -6 | 8 | /
CC(C)c1ccc(C2C3=C(COC3=O)Nc3cc4c(cc32)OCO4)cc1 (stereo not drawn) | 79* | 43 | / | 11 | -6 | /
COc1ccc(Cl)cc1S(=O)(=O)N1CCN=C1Cc1ccccc1 | -7 | 9 | 4 | 17 | 36 | /
Cc1ccc(-n2c(SCC(=O)Nc3nccs3)nc3c(c2=O)SCC3)cc1 | / | / | -34 | 82* | -65 | -1
SMILES | PAX8 inh HTS | EWS-Fli block | Statin myotox sup | GSIS activator | Env fusion inh | miR-122 sensor
Cc1cc(C)c2c(N)c(C(=O)Nc3ncc(C)s3)sc2n1 | 104* | / | / | / | 21 | 7
C[C@H]1CN([C@@H](C)CO)C(=O)c2cccc(NC(=O)Nc3ccc(F)cc3)c2O[C@@H]1CN(C)Cc1ccc(Cl)c(Cl)c1 | / | -3 | 7 | -26 | / | 6[16.7 µM]
CC(=O)Nc1ccc2c(c1)C(=O)N(C)[C@H]1CC[C@H](CC(=O)Nc3c(F)cccc3F)O[C@@H]1CO2 | -18 | / | / | 8 | / | /
COc1cccc(NC(=O)Nc2ccc3c(c2)C(=O)N(C)[C@H]2CC[C@H](CC(=O)O)O[C@H]2CO3)c1 | -32 | 1 | -36 | 2 | -18[16.7 µM] | -17[16.7 µM]
CC1CCCN(C(=O)Cc2cn(Cc3cccc(Cl)c3)c3ccccc23)C1 (stereo not drawn) | 64* | 21 | / | -6 | / | /
CCCNC(=O)C[C@@H]1CC[C@H]2[C@H](COc3ccc(NC(=O)CC)cc3C(=O)N2C)O1 | -13 | 0 | -1 | 7 | -7[16.7 µM] | 10[16.7 µM]
COC(=O)CN(c1cccc(C)c1)S(=O)(=O)c1ccccc1 | / | / | / | 46* | -6 | -8
C[C@H]1CCCCO[C@H](CN(C)C(=O)Nc2ccc(C(F)(F)F)cc2)[C@@H](C)CN([C@@H](C)CO)C(=O)c2cc(NS(=O)(=O)c3ccc(F)cc3)ccc2O1 | 84* | 4 | / | -12 | 78*[16.7 µM] | 0[16.7 µM]
COc1ccc2c3c([nH]c2c1)[C@H](CO)N(C(=O)Nc1ccc(F)cc1)CC31CCN(S(=O)(=O)c2cccs2)CC1 | / | 4 | / | 4 | / | /
c1ccc(-c2cc(N3CCCCC3)ncn2)cc1 | / | / | / | / | / | 1
CCOC(=O)c1c(C)[nH]c(C(=O)COC(=O)/C=C/c2ccc(O)c(OC)c2)c1C | -7 | / | 5 | 3 | -6 | 2
O=C(C1CCCC1)N1CC[C@@H]2[C@H](CO)Nc3ccc(C4=CCCCC4)cc3[C@@H]21 | 90* | 4 | / | 3 | 45[16.7 µM] | /
C[C@H]1CCCCO[C@H](CN(C)C(=O)Nc2ccc(F)cc2)[C@@H](C)CN([C@@H](C)CO)C(=O)c2cc(NS(=O)(=O)c3ccc(F)cc3)ccc2O1 | 67* | 17 | / | -23 | 23[16.7 µM] | 9[16.7 µM]
CCC1CCCCN1C(=O)CCCOc1ccccc1 (stereo not drawn) | / | / | / | / | / | 1
COCC(=O)N1[C@@H]2CN(C)c3ccccc3[C@@H]2[C@@H]1CO | -10 | 2 | -5 | 2 | / | -14[16.7 µM]
Cn1nc(CC(=O)N2CCN(c3ccccc3)CC2)c2ccccc2c1=O | 14 | / | / | / | -7 | 344*
NCC[C@@H]1CC[C@H](NC(=O)Nc2ccc(F)cc2)[C@@H](CO)O1 | 1 | -3 | -39 | -6 | 7[16.7 µM] | /
